This is an account of results in PubChem BioAssay (NCATS).

Records with an inconclusive call do not appear. Active and inactive are the calls of the source. Unless noted, the call rests on the fitted dose curve; in most records, active means well fitted curve in the direction sought with a large enough effect; inconclusive means small, poorly fitted or top-dose-only effect, or another doubt; inactive means no such curve, though single readings can be large; an effect the other way counts as inactive or inconclusive.

For assay [1], the target named is Ferritin light chain (Equus caballus) (UniProt P02791). In words: qHTS Validation Assay for Identification of Novel General Anesthetics (AID 2323). In short, it runs like this:
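Apoferritin from horse spleen (10 uM) was mixed with 1-aminoanthracene at 50% saturation in PBS, then compounds were added. After 10 min at room temperature, fluorescence was read (ex 380 nm, em 535 nm) and normalized to free-probe and complex controls.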

Assay [2] concerns the target ATP-dependent DNA helicase Q1 (Homo sapiens) (UniProt P46063). Put plainly: qHTS Validation Assay for Inhibitors of RecQ-Like Dna Helicase 1 (RECQ1) (AID 2353). The gist of the method: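 RECQ1T1 50 nM; forked duplex (20 bp + 30-nt ss tails) 200 nM, ATP 2 mM final; pH 8.0, 2 mM MgCl2, 2.5 ug/ml poly(dI-dC); 15 min compound preincubation; discontinuous kinetic read over 2 h at RT.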
Background: Quantitative high-throughput screening tests each substance at several concentrations.

A short description of assay [3]: Cytometric Cell-Based qHTS for Inhibitors of the mTORC1 Signaling Pathway in MEF (Tsc2-/-, p53-/-) Cells (AID 2660).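 Further: Tsc2 and p53 null MEFs carrying empty vector with compound for 24 h; percent of cells above a phospho-rpS6 to PI ratio cutoff in each well.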 In short, it runs like this: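 Immunofluorescence qHTS of rpS6 Ser235/236 phosphorylation: MEFs (Tsc2-/-, p53-/-) treated 24 h, 37 C, in DMEM + 10% FBS. Alexa-488 signal normalized to PI count, referenced to rapamycin (7.5 nM) and DMSO; PI cell number recorded for viability.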

Assay [4] can be described thus: High Content Imaging Cell-Based qHTS for Inhibitors of the mTORC1 Signaling Pathway in MEF (Tsc2-/-, p53-/-) Cells (AID 2666).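 Further: percent of cells scored positive for phospho-rpS6 Ser235/236 immunostaining by imaging.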 The settings on record: at 38.3 µM (top of the series). The gist of the method: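 Inhibition of rpS6 phosphorylation is measured by immunofluorescence imaging in empty-vector Tsc2-/-, p53-/- mouse embryonic fibroblasts after 24 hrs compound exposure at 37 degree Celsius. Results are reported as % positive cells per well.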

Assay [5] is described as follows: High Content Imaging Cell-Based qHTS for Inhibitors of the mTORC1 Signaling Pathway in MEF Cells (AID 2667).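 Further: Tsc2-/- p53-/- MEFs stably re-expressing wild-type Tsc2 exposed 24 h.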 The gist of the method:
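Fixed-cell imaging of phospho-S6 (Ser235/236, Alexa-488) after 24 hrs of compound treatment at 37 degree Celsius. Signal was normalized to Hoechst, and thresholds from the highest and lowest wells split cells into % active versus % non-active.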

A short description of assay [6]: Cytometry Cell-Based qHTS for Inhibitors of the mTORC1 Signaling Pathway in MEF cells (AID 2668).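 Further: Tsc2-/- p53-/- mouse embryonic fibroblasts stably re-expressing wild-type Tsc2; percent cells positive for phospho-rpS6 Ser235/236 relative to propidium iodide stain.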 In short, it runs like this: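 Pathway inhibition in WT Tsc2-rescued Tsc2-/-, p53-/- MEFs is measured as the Alexa-488 phospho-rpS6 to propidium iodide intensity ratio after 24 hrs of compound at 37 degree Celsius. PI-stained cell number gives viability.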
Assay [7] in a line: Validation screen for small molecules that induce DNA re-replication in MCF 10A normal breast cells (AID 463097). Further: nearly all actives have a fitted effect of over 60% in size. The gist of the method: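 DNA re-replication was detected as a rise in nuclei with elevated Hoechst fluorescence after a 48 hr compound exposure of MCF 10A cells at 37 C.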
The target in assay [8] is Ubiquitin carboxyl-terminal hydrolase 2 (Homo sapiens) (UniProt O75604). In words: qHTS Validation Assay for Inhibitors of Ubiquitin-specific Protease USP2a Using CHOP2 as the Reporter (AID 463106). In short, it runs like this:
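Inhibition is expressed relative to NEM as the full-inhibition control, with concentration-response curves classed by fit quality, magnitude and activity. Enzyme (USP2 core, 10nM) meets 25nM Ub-CHOP2 after compound preincubation; readings are taken at 60min.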

Assay [9] has as its target DNA polymerase III PolC-type (Bacillus subtilis (strain 168)) (UniProt P13267). Put plainly: qHTS Validation Assay for the Inhibitors of DNA Replication in Gram-Positive Bacteria (AID 485295).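 Further: reconstituted holoenzyme with PolC plus beta clamp SSB and primase; PicoGreen fluorescence of double-stranded DNA made on primed circular M13 template.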 In short, it runs like this:
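Primed replication of single-stranded M13Gori by a four-protein B. subtilis holoenzyme is measured at room temperature. Double-stranded product is quantified by PicoGreen fluorescence after an EDTA stop; inhibition is scaled between DMSO and EDTA controls.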

Assay [10] concerns the target Tumor susceptibility gene 101 protein (Homo sapiens) (UniProt Q99816). In words: qHTS Validation Assay for Iinhibitors of HIV-1 Budding by Blocking the Interaction of PTAP/TSG101 (AID 485342; calls by dose curve). In short, it runs like this:
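Fluorescence anisotropy measured PTAP-Tsg101 interaction. Final concentrations were 10 uM protein domain and 50 nM labeled peptide, equilibrated 20 min at room temperature.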

A short description of assay [11]: qHTS Validation Assay to Find Inhibitors of Chronic Active B-Cell Receptor Signaling (AID 485345; active means well fitted curve in the direction sought with a large enough effect in the main read-out, with a control signal flat, not every such curve was filed as active). In short, it runs like this:
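TMD8 ABC-DLBCL cells with dox-inducible green luciferase–IκBα fusion and red native luciferase; compounds 46 uM–3 nM, 4 h at 37C with doxycycline in 0.5% FBS IMDM. Green/red ratio normalized to basal and 10 uM MG-132.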

The target of assay [12] is Beta-2 adrenergic receptor (Homo sapiens) (UniProt P07550). Put plainly: qHTS validation assay of beta-arrestin-biased ligands of beta2-adrenergic receptor (AID 485366). In short, it runs like this: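 Agonism was measured as beta-arrestin recruitment to recombinant beta2-AR, releasing tTA to drive luciferase. Cells were exposed for 18 hr at 37 degrees C to a series up to 46 microM. %Activity from corrected luminescence gave concentration-response curves.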

A short description of assay [13]: Quantitative high throughput screen for delayed death inhibitors of the malarial parasite plastid, 96 hour incubation (AID 488745).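 Further: luciferase-expressing P. falciparum in erythrocytes at 2% hematocrit and 0.1% parasitemia; nearly all actives have a fitted effect of over 70% in size.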 The gist of the method:
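Readout is firefly luciferase luminescence from an integrated reporter in P. falciparum; lower signal marks inhibited growth. Cultures at 2% hematocrit and 0.1% parasitemia were treated with compound across two generations (96 h, 37 C, 5% CO2).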

Assay [14] can be described thus: Quantitative high throughput screen for delayed death inhibitors of the malarial parasite plastid, 48 hour incubation (AID 488752). Further: nearly all actives have a fitted effect of over 65% in size. In short, it runs like this:
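First, compound was pinned into RPMI 1640 medium containing 0.5% Albumax. Next, reporter-parasite-infected erythrocytes were added to 2% hematocrit and 0.1% parasitemia. After 48 h at 37 C under 5% CO2, luciferase detection reagent was added and luminescence read.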

For assay [15], the target named is Thioredoxin reductase 1, cytoplasmic (Rattus norvegicus) (UniProt O89049). Put plainly: qHTS Assay for Substrates of Mammalian Selenoprotein Thioredoxin Reductase 1 (TrxR1) (AID 488772).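 Further: a drop in NADPH fluorescence below the no-compound background marks a TrxR1 substrate.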 The gist of the method:
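In this dual-purpose format, potential substrates are identified from the first fluorescence read after selenite addition, not from the 8-minute delta. Rat enzyme is preincubated with NADPH and then with compound at ~22 deg C.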

The target is the same in assay [16]. Put plainly: qHTS Assay for Inhibitors of Mammalian Selenoprotein Thioredoxin Reductase 1 (TrxR1) (AID 488773).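 Further: drop in NADPH fluorescence over an 8 min run after selenite addition; nearly all actives have a fitted effect of over 40% in size.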 The settings on record: Potency: inhibition. The gist of the method: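 Inhibition is scored from the loss of NADPH fluorescence between first and last reads of an 8-min kinetic run. Selenite (400 uM) was the substrate, added after 15 min compound preincubation at room temperature.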

Assay [17] addresses Flap endonuclease 1 (Homo sapiens) (UniProt P39748). In words: qHTS Validation Assay for the Inhibitors of Human Flap endonuclease 1 (FEN1) (AID 488816). Further: potency means the concentration at half of the fitted maximal effect. The gist of the method: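 Steps: add FEN1 (10 nM reagent) or buffer only; pin compounds; hold 15 min at room temperature; start with substrate, 50 nM final; read at 0 and 15 min; correct, normalize and fit a four-parameter Hill curve.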

The target of assay [18] is ATP-dependent 6-phosphofructokinase (Trypanosoma brucei brucei) (UniProt O15648). In words: qHTS Validation Assay to Find Inhibitors of T. brucei phosphofructokinase (AID 485368). The conditions noted are these: outcome: dose series up to 57.5 µM. The gist of the method: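 ADP-Glo luminescence, two-step: residual ATP depleted, then ADP converted to ATP for luciferase. Enzyme 1.25 nM, F6P 0.5 mM, ATP 0.1 mM, pH 8.0 TEA buffer, 45 min RT. Curves fitted and classed by quality and efficacy.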

The target of assay [19] is RecQ-like DNA helicase BLM (Homo sapiens) (UniProt P54132). In words: qHTS Validation Assay for Inhibitors of Bloom's syndrome helicase (BLM) (AID 2364). In short, it runs like this: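 BLM 50 nM in 25 mM Tris-HCl pH 8.0, 5 mM NaCl, 2 mM MgCl2, 1 mM DTT, 0.01% Tween-20, 2.5 ug/ml poly(dI-dC); 15 min cpd preinc, RT. Start: 200 nM forked DNA + 2 mM ATP (final). TAMRA read, 2 reads 2 h apart.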

Sequence of Ubiquitin carboxyl-terminal hydrolase 2 (Homo sapiens) (O75604 whole entry, looked up): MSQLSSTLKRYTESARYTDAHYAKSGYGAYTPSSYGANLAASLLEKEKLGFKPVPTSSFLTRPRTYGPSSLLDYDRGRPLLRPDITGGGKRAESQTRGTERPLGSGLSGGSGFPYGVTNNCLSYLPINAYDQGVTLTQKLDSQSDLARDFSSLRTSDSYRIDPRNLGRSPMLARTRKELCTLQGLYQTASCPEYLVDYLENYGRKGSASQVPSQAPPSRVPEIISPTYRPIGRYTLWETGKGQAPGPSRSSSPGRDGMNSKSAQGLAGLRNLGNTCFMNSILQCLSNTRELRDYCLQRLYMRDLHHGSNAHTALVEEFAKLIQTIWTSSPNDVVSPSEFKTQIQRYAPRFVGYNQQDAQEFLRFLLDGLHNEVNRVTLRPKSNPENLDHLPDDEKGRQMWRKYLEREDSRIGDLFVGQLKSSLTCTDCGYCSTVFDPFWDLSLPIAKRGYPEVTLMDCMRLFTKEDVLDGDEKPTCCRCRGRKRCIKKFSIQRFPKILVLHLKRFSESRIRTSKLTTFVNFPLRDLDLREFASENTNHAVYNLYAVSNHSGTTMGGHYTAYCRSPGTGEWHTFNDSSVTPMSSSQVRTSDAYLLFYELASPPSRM
Sequence of DNA polymerase III PolC-type (Bacillus subtilis (strain 168)) (P13267 whole entry, looked up): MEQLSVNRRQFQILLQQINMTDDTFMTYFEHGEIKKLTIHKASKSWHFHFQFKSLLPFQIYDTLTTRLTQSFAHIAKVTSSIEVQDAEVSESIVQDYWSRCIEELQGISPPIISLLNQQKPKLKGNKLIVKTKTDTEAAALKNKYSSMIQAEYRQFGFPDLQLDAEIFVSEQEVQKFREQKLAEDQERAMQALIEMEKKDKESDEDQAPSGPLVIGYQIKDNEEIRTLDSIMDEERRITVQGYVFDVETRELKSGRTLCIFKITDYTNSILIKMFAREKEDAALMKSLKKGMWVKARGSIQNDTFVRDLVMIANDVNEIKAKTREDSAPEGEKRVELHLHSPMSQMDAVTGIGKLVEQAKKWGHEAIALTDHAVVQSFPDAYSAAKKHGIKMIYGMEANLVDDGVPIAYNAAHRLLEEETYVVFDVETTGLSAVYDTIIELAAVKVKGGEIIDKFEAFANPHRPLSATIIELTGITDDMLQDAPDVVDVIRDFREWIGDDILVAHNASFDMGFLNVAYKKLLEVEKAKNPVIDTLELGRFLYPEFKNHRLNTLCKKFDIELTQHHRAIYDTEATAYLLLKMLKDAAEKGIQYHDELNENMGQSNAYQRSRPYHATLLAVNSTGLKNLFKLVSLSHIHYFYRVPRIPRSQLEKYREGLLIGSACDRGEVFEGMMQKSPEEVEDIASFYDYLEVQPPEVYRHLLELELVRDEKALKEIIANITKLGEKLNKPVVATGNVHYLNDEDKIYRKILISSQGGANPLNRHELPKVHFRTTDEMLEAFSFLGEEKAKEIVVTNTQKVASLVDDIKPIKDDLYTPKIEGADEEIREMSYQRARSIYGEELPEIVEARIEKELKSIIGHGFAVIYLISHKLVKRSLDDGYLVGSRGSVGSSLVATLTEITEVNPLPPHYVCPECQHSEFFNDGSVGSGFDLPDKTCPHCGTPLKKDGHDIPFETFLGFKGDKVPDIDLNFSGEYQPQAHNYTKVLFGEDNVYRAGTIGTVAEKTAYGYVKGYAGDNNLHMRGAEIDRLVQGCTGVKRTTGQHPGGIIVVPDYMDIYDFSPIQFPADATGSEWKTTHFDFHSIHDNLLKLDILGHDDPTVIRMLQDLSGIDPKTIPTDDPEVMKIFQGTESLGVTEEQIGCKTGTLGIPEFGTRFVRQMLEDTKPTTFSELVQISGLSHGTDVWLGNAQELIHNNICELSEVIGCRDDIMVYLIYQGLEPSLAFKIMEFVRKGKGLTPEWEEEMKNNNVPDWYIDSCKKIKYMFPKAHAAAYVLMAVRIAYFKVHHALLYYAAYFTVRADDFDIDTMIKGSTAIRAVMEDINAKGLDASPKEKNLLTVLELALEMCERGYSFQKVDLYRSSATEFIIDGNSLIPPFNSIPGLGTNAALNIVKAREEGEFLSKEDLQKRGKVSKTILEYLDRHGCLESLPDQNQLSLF
Sequence of Beta-2 adrenergic receptor (Homo sapiens) (P07550 whole entry, looked up): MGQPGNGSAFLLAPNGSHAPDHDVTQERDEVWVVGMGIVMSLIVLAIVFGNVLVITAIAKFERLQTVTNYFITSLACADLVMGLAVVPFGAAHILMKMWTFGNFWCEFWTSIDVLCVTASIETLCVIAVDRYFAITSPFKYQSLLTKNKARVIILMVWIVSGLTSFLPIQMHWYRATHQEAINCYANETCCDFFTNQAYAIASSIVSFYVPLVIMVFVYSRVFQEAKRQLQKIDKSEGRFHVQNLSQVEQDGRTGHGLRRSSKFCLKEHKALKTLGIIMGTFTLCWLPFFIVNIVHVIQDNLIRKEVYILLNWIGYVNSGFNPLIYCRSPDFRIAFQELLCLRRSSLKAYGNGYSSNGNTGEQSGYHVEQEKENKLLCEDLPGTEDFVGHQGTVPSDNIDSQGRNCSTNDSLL
Sequence of ATP-dependent 6-phosphofructokinase (Trypanosoma brucei brucei) (O15648 whole entry, looked up): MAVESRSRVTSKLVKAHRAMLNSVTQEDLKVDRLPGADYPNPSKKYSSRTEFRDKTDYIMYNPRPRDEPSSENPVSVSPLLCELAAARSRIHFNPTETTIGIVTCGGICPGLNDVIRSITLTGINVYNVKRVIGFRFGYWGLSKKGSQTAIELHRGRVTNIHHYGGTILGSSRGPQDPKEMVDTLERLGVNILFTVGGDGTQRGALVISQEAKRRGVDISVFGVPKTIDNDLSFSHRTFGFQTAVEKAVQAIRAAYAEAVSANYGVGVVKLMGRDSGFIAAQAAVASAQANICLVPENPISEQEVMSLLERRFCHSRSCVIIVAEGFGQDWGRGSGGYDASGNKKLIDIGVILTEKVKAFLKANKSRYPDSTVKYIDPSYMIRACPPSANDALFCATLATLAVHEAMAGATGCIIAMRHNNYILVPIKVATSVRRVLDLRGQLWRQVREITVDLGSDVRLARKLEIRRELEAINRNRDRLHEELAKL
Sequence of Tumor susceptibility gene 101 protein (Homo sapiens) (Q99816 whole entry, looked up, the tested form may be a part): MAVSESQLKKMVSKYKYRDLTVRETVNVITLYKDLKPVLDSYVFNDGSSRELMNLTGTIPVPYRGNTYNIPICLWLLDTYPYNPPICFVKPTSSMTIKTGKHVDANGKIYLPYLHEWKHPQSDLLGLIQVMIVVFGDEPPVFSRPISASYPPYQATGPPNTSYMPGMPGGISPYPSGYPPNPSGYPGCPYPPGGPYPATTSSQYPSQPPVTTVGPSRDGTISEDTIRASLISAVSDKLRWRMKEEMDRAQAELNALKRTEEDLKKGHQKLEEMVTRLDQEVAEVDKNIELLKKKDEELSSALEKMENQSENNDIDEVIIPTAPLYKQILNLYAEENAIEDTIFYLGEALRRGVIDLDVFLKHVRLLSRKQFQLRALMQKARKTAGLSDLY
Sequence of Thioredoxin reductase 1, cytoplasmic (Rattus norvegicus) (O89049 whole entry, looked up): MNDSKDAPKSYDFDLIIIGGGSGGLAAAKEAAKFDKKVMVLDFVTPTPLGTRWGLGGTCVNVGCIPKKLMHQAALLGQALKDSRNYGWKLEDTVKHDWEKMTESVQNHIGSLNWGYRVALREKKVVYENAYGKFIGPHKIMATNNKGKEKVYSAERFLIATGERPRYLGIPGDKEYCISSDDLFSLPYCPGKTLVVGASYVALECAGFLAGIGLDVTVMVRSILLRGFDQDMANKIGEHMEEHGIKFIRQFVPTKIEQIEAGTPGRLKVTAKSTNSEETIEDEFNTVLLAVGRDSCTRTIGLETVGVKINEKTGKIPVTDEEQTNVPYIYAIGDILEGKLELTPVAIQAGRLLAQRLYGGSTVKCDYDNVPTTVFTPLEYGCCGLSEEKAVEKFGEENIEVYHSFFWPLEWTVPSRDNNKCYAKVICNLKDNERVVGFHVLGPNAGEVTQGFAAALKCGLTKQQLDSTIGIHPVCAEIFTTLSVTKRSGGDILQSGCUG
Sequence of Flap endonuclease 1 (Homo sapiens) (P39748 whole entry, looked up): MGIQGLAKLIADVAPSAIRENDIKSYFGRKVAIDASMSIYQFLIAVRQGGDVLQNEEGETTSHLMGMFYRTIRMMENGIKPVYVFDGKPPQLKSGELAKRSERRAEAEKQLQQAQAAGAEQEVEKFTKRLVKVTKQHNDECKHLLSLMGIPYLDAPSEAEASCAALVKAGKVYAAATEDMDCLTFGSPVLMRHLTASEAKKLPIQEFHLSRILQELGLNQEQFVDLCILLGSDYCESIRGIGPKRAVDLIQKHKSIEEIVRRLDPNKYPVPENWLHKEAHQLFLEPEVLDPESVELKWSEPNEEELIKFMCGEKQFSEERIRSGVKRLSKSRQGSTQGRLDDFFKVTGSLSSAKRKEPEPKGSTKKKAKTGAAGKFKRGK
Sequence of ATP-dependent DNA helicase Q1 (Homo sapiens) (P46063 whole entry, looked up): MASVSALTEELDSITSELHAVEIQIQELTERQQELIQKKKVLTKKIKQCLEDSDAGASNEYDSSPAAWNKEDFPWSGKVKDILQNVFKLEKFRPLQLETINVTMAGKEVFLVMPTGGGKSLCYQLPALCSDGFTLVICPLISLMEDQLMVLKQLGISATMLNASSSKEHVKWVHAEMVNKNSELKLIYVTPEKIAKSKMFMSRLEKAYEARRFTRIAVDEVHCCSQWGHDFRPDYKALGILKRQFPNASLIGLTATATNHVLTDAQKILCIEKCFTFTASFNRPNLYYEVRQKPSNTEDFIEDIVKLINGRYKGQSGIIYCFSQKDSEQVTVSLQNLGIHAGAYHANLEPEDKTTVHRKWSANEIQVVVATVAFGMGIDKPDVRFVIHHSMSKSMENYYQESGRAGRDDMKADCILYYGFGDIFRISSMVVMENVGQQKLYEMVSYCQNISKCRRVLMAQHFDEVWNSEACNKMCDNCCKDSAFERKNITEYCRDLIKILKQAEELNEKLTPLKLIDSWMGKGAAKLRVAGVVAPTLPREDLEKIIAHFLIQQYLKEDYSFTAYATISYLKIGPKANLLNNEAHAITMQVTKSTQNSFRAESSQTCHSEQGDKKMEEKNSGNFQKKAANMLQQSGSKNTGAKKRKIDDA

On to `CCCCNc1cc(C(=O)O)cc(S(N)(=O)=O)c1Oc1ccccc1`, for which the result in [1], in assay [2], in assay [3], in assay [4], in [5] and in assay [6] was inactive. The compound was called inactive in assay [8], in assay [10], in assay [11], in assay [12] and in assay [15]. Further, the Potency entry in assay [7], in assay [9], in assay [13], in assay [14], in assay [16] and in assay [17] was “inactive” each time.
As to `O=C(Nc1nc2ccccc2n1CCN1CCOCC1)c1cccc([N+](=O)[O-])c1`, the call in assay [3], in assay [4], in assay [8], in assay [10], in assay [11] and in [12] was inactive. Further, the call in assay [15] was inactive. The Potency result in assay [9], in assay [16] and in assay [17] was “inactive” throughout.
Regarding `C[C@]12CCC(=O)C=C1CC[C@@H]1[C@@H]2[C@@H](O)C[C@@]2(C)[C@H]1CC[C@]2(O)C(=O)CO`, the call in [3], in [4], in [5], in assay [6], in assay [8] and in assay [10] was inactive. In addition, the result in assay [12], in [18] and in assay [15] was inactive. Moreover, the Potency entry in [9], in assay [16] and in assay [17] was “inactive” in each case.
In the case of `Nc1ccc(S(=O)(=O)Nc2ccnn2-c2ccccc2)cc1`, the compound was classed as inactive in assay [2], in assay [3], in assay [4], in assay [5], in assay [6] and in [8]. Moreover, the compound was called inactive in assay [10], in [11], in assay [12], in [18] and in [15]. The Potency result in assay [19], in [7], in assay [9], in assay [13], in [14] and in [16] was “inactive” throughout. For the same compound, in assay [17], the Potency result was “inactive”.
For `NCCc1ccc(O)c(O)c1`, the call in assay [1], in assay [2], in assay [3], in assay [4], in [8] and in assay [10] was inactive. Further, the compound was called inactive in assay [11], in assay [12] and in [15]. Further, the Potency result in [7], in [9], in [13], in assay [14] and in assay [16] was “inactive” throughout. Besides, in assay [17], the Potency was 844 nM (active).
As to `OC(CCN1CCCCC1)(c1ccccc1)C1CC2C=CC1C2` (configuration not stated), the compound was classed as inactive in assay [3], in assay [4], in [5], in [6], in [8] and in assay [10]. Also, the compound was called inactive in assay [11], in [12], in assay [18] and in [15]. The Potency result in [9], in assay [16] and in [17] was “inactive” in each case.
In the case of `Cc1[nH]c(=O)c(C#N)cc1-c1ccncc1`, the compound was classed as inactive in assay [1], in [2], in assay [3], in assay [4], in assay [5] and in assay [6]. The call in assay [8], in assay [10], in [11], in [12] and in [15] was inactive. Also, the Potency entry in assay [7], in assay [9], in assay [13], in assay [14], in assay [16] and in assay [17] was “inactive” each time.
